Data reported in PubChem BioAssay (Tox21).
Values without a mark were called inactive. Calls come from the whole dose curve; as a rule, active = well fitted activation curve with a large enough effect in the repeat runs; inconclusive = weak or mixed curves; inactive = flat fitted curve, though single readings scatter.

The molecules below were run against KiSS-1 receptor (Homo sapiens) (UniProt Q969F8) (assay: Human kisspeptin (KISS1R) small molecule agonists, calcium flux assay in KISS1R-HEK293 cells (AID 1920064)). Conditions: KISS1R-HEK293, calcium flux fluorescence, agonist; series mostly up to 76.8 µM; activation: at the top concentration.
How it was run: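 Cells plated and incubated 18 h; dye added, 1 h at 37 C; compounds in DMSO pinned in; signal read at 480/540 nm every second for 3 min. Each compound tested at 15 concentrations in triplicate.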
% is set by controls: 0 for no effect and ±100 for the full control effect.

KiSS-1 receptor (Homo sapiens), sequence (Q969F8 whole entry, looked up): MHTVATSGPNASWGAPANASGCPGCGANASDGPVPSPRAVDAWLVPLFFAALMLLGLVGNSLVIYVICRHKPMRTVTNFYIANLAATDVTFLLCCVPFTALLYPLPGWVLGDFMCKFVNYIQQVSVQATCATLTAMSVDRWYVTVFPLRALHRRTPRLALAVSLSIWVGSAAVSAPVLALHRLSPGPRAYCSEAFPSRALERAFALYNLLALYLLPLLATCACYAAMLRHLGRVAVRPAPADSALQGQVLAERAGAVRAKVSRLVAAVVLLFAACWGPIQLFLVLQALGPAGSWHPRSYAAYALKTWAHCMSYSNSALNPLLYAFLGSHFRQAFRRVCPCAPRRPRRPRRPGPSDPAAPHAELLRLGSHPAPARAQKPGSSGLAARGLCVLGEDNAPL

| Compound | activation |
| --- | --- |
| OC[C@H]1O[C@@H]2O[C@H]3[C@H](O)[C@@H](O)[C@@H](O[C@H]4[C@H](O)[C@@H](O)[C@@H](O[C@H]5[C@H](O)[C@@H](O)[C@@H](O[C@H]6[C@H](O)[C@@H](O)[C@@H](O[C@H]7[C@H](O)[C@@H](O)[C@@H](O[C@H]8[C@H](O)[C@@H](O)[C@@H](O[C@H]9[C@H](O)[C@@H](O)[C@@H](O[C@H]1[C@H](O)[C@H]2O)O[C@@H]9CO)O[C@@H]8CO)O[C@@H]7CO)O[C@@H]6CO)O[C@@H]5CO)O[C@@H]4CO)O[C@@H]3CO | 13.4% [at 35.3 µM] |
| CCCCCCCCCCCCOC(C)=O | -0.17% |
| S=C(S)NCCNC(=S)S | -3.54% |
| C=Cc1ccc(C(C)(C)C)cc1 | 2.15% |
| CCN[C@H]1C[C@H](C)S(=O)(=O)c2sc(S(N)(=O)=O)cc21 | 8.2% [at 35.3 µM] |
| O=c1c2ccccc2oc2ccccc12 | -1.04% |
| Nc1ncn([C@H]2C[C@H](O)[C@@H](CO)O2)c(=O)n1 | -1.41% [at 35.3 µM] |
| CC(=O)Nc1ccc(S(=O)(=O)Cl)cc1 | 7.5% |
| CC(C)(C)C(=O)CCc1ccc(Cl)cc1 | -2.32% |
| CC(=O)NNC(C)=O | -3.5% |
| O=[N+]([O-])c1ccc(Cl)cc1Cl | -0.653% |
| OCC1CC=CCC1 (centres undefined) | -0.525% |
| C=CCN(CC=C)CC=C | 0.28% |
| O=C(Cl)c1c(Cl)cccc1Cl | 1.67% |
| NCCCN(CCO)CCO | 0.439% |
| CC1=C(C(=O)O)N2C(=O)[C@@H](NC(=O)[C@H](N)C3=CCC=CC3)[C@H]2SC1 | -0.321% [at 35.3 µM] |
| C#CC(O)C(CC)CCCC (centres undefined) | 0% |
| C=C1CCC2CC1C2(C)C (centres undefined) | -1.54% |
| CC(C)CCOCc1ccccc1 | 4.77% |
